KB-V1 cytotox: qHTS assay for MDR1-selective chemotherapeutics: Primary screen using the drug-selected MDR subline cells KB-V1; KB-V1 MDR cells viability, CellTiter-Glo, 72 h; Potency, µM (highest dose often 46.1 µM), most hits filed as cytotoxic; 400,000 compounds, 3.4% hits; further: on the % scale 0 is the no-effect control and ±100 the full control effect; nearly all actives have a fitted effect of over 60% in size
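KB-V1, DMEM (no phenol red) + 10% FBS; cpd pin-transferred, titration series; 72 h, 37 degrees C; CellTiter-Glo, luminescence. Data normalized, curve-fit.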
HT1080-NT tox: qHTS for induction of synthetic lethality in tumor cells producing 2HG: qHTS for the HT-1080-NT fibrosarcoma cell line; HT-1080-NT fibrosarcoma viability, CellTiter-Glo ATP luminescence, 48 h; Potency, µM (doses to about 46.1 µM), without a hit: top-dose activity, negative = less viability, usual class: cytotoxic; 360,000 compounds, 1.6% hits;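 further: NT is the 2HG producing partner of a matched IDH1 knockdown line; 0% = DMSO-treated cells and -100% = media-only wells without cells; nearly all actives have a fitted effect of over 55% in size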
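Read-out is CellTiter-Glo luminescence after 10 minutes at room temperature, following 48 hours' compound treatment of HT-1080-NT cells (750 cells/well, RPMI, 5% FBS, 37 degrees C).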
KB-3-1 cytotox: qHTS assay for MDR1-selective chemotherapeutics: Primary screen using the parental adenocarcinoma cell KB-3-1; KB-3-1 viability, CellTiter-Glo ATP luminescence, 72 h; Potency, µM (highest dose often 46.1 µM), most hits filed as cytotoxic; 400,000 compounds, 1.4% hits; AID 1347075, 2019; further: on the % scale 0 is the no-effect control and ±100 the full control effect; nearly all actives have a fitted effect of over 60% in size
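Viability of parental KB-3-1 cells, measured by CellTiter-Glo luminescence, followed a 72 h incubation at 37 °C with pinned compounds in phenol-red-free DMEM containing 10% FBS.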
HT1080 IDH1KD tx: qHTS for induction of synthetic lethality in tumor cells producing 2HG: qHTS for the HT-1080-IDH1KD cell line; HT-1080 IDH1 knockdown viability, ATP luminescence, 48 h; Potency, µM (series often up to 46.1 µM), without a hit: at the top dose activity, negative = toxicity, usual class: cytotoxic; 360,000 compounds, 2% hits; AID 686971, 2013;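 further: 0% = DMSO wells and -100% = cell-free medium wells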
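IDH1KD HT-1080 cells, 750/well, RPMI + 5% FBS; compound pinned after 2 h settling; 48 h, 37 °C; CellTiter-Glo luminescence; % activity normalised to DMSO and no-cell wells; curves fitted, classed by r2 and efficacy.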
SW480 rereplic: A quantitative high throughput screen for small molecules that induce DNA re-replication in SW480 colon adenocarcinoma cells. SW480 DNA re-replication, Hoechst DNA content imaging, 48 h. 340,000 compounds, 1.8% hits. Potency, µM (titrated, usually from 46.1 µM), inactives show at the highest dose re-replication activation, usual class: activators; further: % of control where 0% means no effect; nearly all actives have a fitted effect of over 55% in size
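Per well, 250 cells were exposed to pinned compound for 48 hr. Nuclear DNA was visualised with Hoechst (40 min, 37 C) and total object intensity recorded by fluorescence scanning.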
MCF10A rerep: A quantitative high throughput screen for small molecules that induce DNA re-replication in MCF 10a normal breast cells | Potency, µM (doses to about 46.1 µM), without a hit: top-dose activity, positive = re-replication, actives largely listed as activators | MCF 10A DNA re-replication, Hoechst nuclear intensity, 48 h | 350,000 compounds, 2.9% hits; further: % of control where 0% means no effect; nearly all actives have a fitted effect of over 50% in size
* hit, by the source's call. Only some compounds are listed: those with a hit (about 8% of all), similar ones and a draw of the others. The call rests on the fitted dose curve; in most records, active means well fitted curve in the direction sought with a large enough effect; inconclusive means small, poorly fitted or top-dose-only effect, or another doubt; inactive means no such curve, though single readings can be large; an effect the other way counts as inactive or inconclusive. Potency means the concentration at half of the fitted maximal effect.

CCC1=NN(C(=O)Cc2ccccc2)C(O)(c2ccncc2)C1 (stereo not given) was read as KB-V1 cytotox inactive, HT1080-NT tox 6%, KB-3-1 cytotox inactive, HT1080 IDH1KD tx 10%, SW480 rereplic 0% and MCF10A rerep -4%.
Screening CCN1CCN(c2cc(C(C)C)nc3c(-c4ccccc4)c(C)nn23)CC1 returned KB-V1 cytotox inconclusive, HT1080-NT tox inconclusive, KB-3-1 cytotox inactive, HT1080 IDH1KD tx 16µM*, SW480 rereplic -48% and MCF10A rerep inconclusive.
Screening O=C(c1ccccc1)c1ccc(OCC(O)CNCc2ccc(F)cc2)cc1 (stereo not given) returned KB-V1 cytotox 23µM*, HT1080-NT tox inconclusive, KB-3-1 cytotox inactive, HT1080 IDH1KD tx 21µM*, SW480 rereplic 5% and MCF10A rerep 19%.
`COc1cccc(/C=N/Nc2nnc3c(n2)[nH]c2ccccc23)c1OC` gave KB-V1 cytotox inactive, HT1080-NT tox 0%, KB-3-1 cytotox inconclusive, HT1080 IDH1KD tx 5%, SW480 rereplic inconclusive and MCF10A rerep 5%.
For Cn1cc(CN2CCN(Cc3ccccc3)CC2)c(-c2cccc(Cl)c2)n1 the results were KB-V1 cytotox inactive, HT1080-NT tox -4%, KB-3-1 cytotox inactive, HT1080 IDH1KD tx 5%, SW480 rereplic -2% and MCF10A rerep inconclusive.
`O=C(NCCCN1CCOCC1)c1ccc(/C=C2\Oc3ccccc3N(Cc3ccccc3F)C2=O)cc1` gave KB-V1 cytotox inactive, HT1080-NT tox 4%, KB-3-1 cytotox inactive, HT1080 IDH1KD tx 1%, SW480 rereplic inconclusive and MCF10A rerep 5.2µM*.
`N#Cc1cc(-c2ccccc2)cnc1Sc1ccc(Cl)cc1` gave KB-V1 cytotox inconclusive, HT1080-NT tox 10%, KB-3-1 cytotox inactive, HT1080 IDH1KD tx 6%, SW480 rereplic 10% and MCF10A rerep 13%.
Screening Cc1nn(-c2ccccn2)c2c1-c1nc(N3CCOCC3)ncc1CC2 returned KB-V1 cytotox 18µM*, HT1080-NT tox -3%, KB-3-1 cytotox inconclusive, HT1080 IDH1KD tx 2%, SW480 rereplic -7% and MCF10A rerep 9%.
`Cc1cccc(Nc2nc(N3CCN(C)CC3)nc(N)c2[N+](=O)[O-])c1` gave KB-V1 cytotox 7.3µM*, HT1080-NT tox -1%, KB-3-1 cytotox inactive, HT1080 IDH1KD tx 4%, SW480 rereplic -36% and MCF10A rerep -58%.
For COc1ccc(/C=C/c2cc(-c3ccc(C)cc3)o[n+]2C)cc1 the results were KB-V1 cytotox inactive, HT1080-NT tox 15µM*, KB-3-1 cytotox inconclusive, HT1080 IDH1KD tx 6.5µM*, SW480 rereplic inconclusive and MCF10A rerep inconclusive.
NC(=O)c1ccccc1NC(=O)CCc1ccccc1 was read as KB-V1 cytotox inactive, HT1080-NT tox 7%, KB-3-1 cytotox inactive, HT1080 IDH1KD tx 5%, SW480 rereplic -9% and MCF10A rerep 4%.
OC[C@@H]1[C@@H](c2ccc(F)cc2)C(c2ccccc2)=NN1c1ccccc1 was read as KB-V1 cytotox inconclusive, HT1080-NT tox -19%, KB-3-1 cytotox inactive, HT1080 IDH1KD tx -28%, SW480 rereplic 18µM* and MCF10A rerep inconclusive.
`O=c1cc(CSc2ccc(Cl)cc2)nc(-c2ccccn2)[nH]1` gave KB-V1 cytotox inactive, HT1080-NT tox -17%, KB-3-1 cytotox 13µM*, HT1080 IDH1KD tx -29%, SW480 rereplic 18% and MCF10A rerep inconclusive.
Cc1ccc(C)c(NC(=O)COC(=O)CC2c3ccccc3CCN2S(=O)(=O)c2ccc(F)cc2)c1 (stereo not given) was read as KB-V1 cytotox 21µM*, HT1080-NT tox -4%, KB-3-1 cytotox inactive, HT1080 IDH1KD tx -22%, SW480 rereplic 0% and MCF10A rerep 8%.
